Calls of active or inactive are those of the source. How the source made its calls: active means hit-call score of the fitted dose curve at least 0.9, where 1 is the maximum; inactive means score below 0.9.

A short description of this experiment: ATG_BRE_CIS: Attagene CIS-FACTORIAL HepG2 Assay for human Bone Morphogenetic Protein (BMP) Response Element (BRE) (AID 2282933). As to conditions: HepG2 BMP response element reporter, Attagene transcription factor profiling; actives raise or lower the signal. As to the method: ATG_CIS is a cell-based, multiplexed-readout assay that uses HepG2, a human liver cell line, with measurements taken at 24 hours after chemical dosing in a 24-well plate.ATG_BRE_CIS is one of 52 assay component(s) measured or calculated from the ATG_CIS assay. It is designed to make measurements of mRNA induction, a form of inducible reporter, as detected with fluorescence intensity signals by Reverse transcription polymerase chain reaction (RT-PCR) and Capillary electrophoresis technology.Data from the assay component ATG_BRE_CIS was analyzed into 1 assay endpoint. This assay endpoint, ATG_BRE_CIS, was analyzed with bidirectional fitting relative to DMSO as the negative control and baseline of activity. Using a type of inducible reporter, measures of mRNA for gain or loss-of-signal activity can be used to understand the reporter gene at the transcription factor-level as they relate to the gene SMAD1. Furthermore, this assay endpoint can be referred to as a primary readout, because this assay has produced multiple assay endpoints where this one serves a reporter gene function. To generalize the intended target to other relatable targets, this assay endpoint is annotated to the dna binding intended target family, where the subfamily is Smad protein.
Human liver HepG2 cells are transiently transfected with multiple reporter transcription units (MRTUs) in 6-well plates using FuGene 6 reagent (Roche; 3 ml FuGene/1 mg DNA). The MRTU constructs are regulated by a cis-regulating element (promoter). […] A major difference between the CIS and TRANS system is that in CIS activities of endogenous TFs are measured, whereas the TRANS assay evaluates changes in activities of exogenous, chimeric NR-Gal4 proteins. […] At the end of 24 hour incubation, total RNA was isolated using TriZol reagent (Invitrogen). The isolated RNA is then reverse-transcribed using oligo(dT) primer and Mo-MLV reverse transcriptase (Invitrogen) with DNAse I (Ambion) treatment for 30 min. The one-tenth of the produced cDNA was amplified by PCR using Taq DNA polymerase (Invitrogen) and two reporter sequence-specific primers. The PCR products were fluorescently labeled by primer extension with 6-arboxyfluorescein (6-FAM) 5'-labeled reporter sequence-specific primer (2 min at 95 C, 20 s at 68 C and 10 min at 72 C) and these products were digested with 5U of HpaI (New England Biolabs) for 2h at 37 C. The fragments were purified using Qiaquick PCR columns (Qiagen), analyzed on an ABI 3130xL genetic analyzer (Applied Biosystems) with peak positions identified by using a set of X-rhodamine (ROX)-labeled MapMarker1000 molecular weight standards (BioVentures). The raw capillary electrophoresis data was processed using Attagraph software (Attagene).
As to `CC(C)c1ccc(O)cc1`, the molecule was called inactive.
Usually AC50 stands for the concentration at which the activity in the assay is half-maximal. As for `COC(C)(C)CCC[C@H](C)C/C=C/C(C)=C/C(=O)OC(C)C`, the AC50 was 84.6 µM (active).
Regarding `CC1(C)C(=O)NC(=O)NC1=O`, the call was inactive.
Take `O=c1c2ccccc2c(=O)c2c1cc(Cl)c1[nH]c3c([nH]c12)c(Cl)cc1c(=O)c2ccccc2c(=O)c13`: the AC50 was 26.1 µM (active).
For `SCc1ccco1`, the result was inactive.
The same measure, in the same setting: the value for `COc1cc(OC)nc(Oc2cccc(Oc3nc(OC)cc(OC)n3)c2C(=O)O)n1` was “inactive”; that for `O=[N+]([O-])c1cc(C(F)(F)F)c(Cl)c([N+](=O)[O-])c1Cl` was “inactive”.
With `Cc1ccc(OP(=O)(Oc2ccc(C)cc2)Oc2ccc(C)cc2)cc1` (tested in a mixture with another compound), the result was inactive.
Still for that read-out and setting: the value for `CCN(CC)C(=S)S` was “inactive”.
On to `[CH3][Sn]([CH3])([Cl])[Cl]`, for which the result was inactive.
As for `N#Cc1cc(I)c(O)c(I)c1`, the call was inactive.
Still for that read-out and setting: to `CCC(C)c1cc(C(C)(C)C)cc(-n2nc3ccccc3n2)c1O` (stereo not given) belongs “inactive”; to `CCOC(=O)N(C)N=O`, “inactive”; to `CCOC(=O)COc1ccc(Cl)cc1Cl`, “inactive”.
Same read-out and setting: the value for `O=[N+]([O-])O` was “inactive”; that for `CC=Cc1ccc2c(c1)OCO2` was “inactive”; that for `CCCCNP(N)(N)=S` was “inactive”.
The same measure, in the same setting: to `CCc1cc(C)cc(CC)c1-c1c(OC(=O)C(C)(C)C)n2n(c1=O)CCOCC2` belongs “inactive”.
With `N#CC(c1ccccc1)c1ccccc1`, the outcome was inactive.
Same read-out and setting: the value for `O=C1Nc2ccc(Cl)cc2C(c2ccccc2)=NC1O` (stereo not given) was “inactive”; that for `COC(=O)COc1ccc(Cl)cc1Cl` was “inactive”.
For `CCC(C)c1cc([N+](=O)[O-])cc([N+](=O)[O-])c1OC(=O)C=C(C)C` (stereo not given), the AC50 was 8.06 µM (active).
Consider `O=C=Nc1ccccc1`, for which the call was inactive.
In the case of `CC(=O)/C=C/c1ccccc1`, the AC50 is 50 µM (active).
As for `CCC(=O)c1ccc(Cl)cc1`, the molecule was called inactive.
Still for that read-out and setting: the value for `COc1cc(OC)c(OC)cc1C=O` was “inactive”.
In the case of `O=C(O)c1cc[c]([Hg][Cl])cc1`, the outcome was inactive.
On the same count and under the same terms, to `O=C(NCNC(=O)NC1C(=O)NC(=O)N1CO)NC1C(=O)NC(=O)N1CO` (stereo not given) belongs “inactive”.
Still for that read-out and setting: to `CCC(Br)(CC)C(=O)NC(N)=O` belongs “inactive”.
On the same count and under the same terms, the value for `[CH3][Sn]([Cl])([Cl])[Cl]` was “inactive”.
`CC(=O)c1cc2c(cc1C)C(C)(C)C(C)CC2(C)C` (stereo not given): the AC50 was 26.5 µM (active).
For `Nc1ccc(Cl)c(Cl)c1`, the molecule was called inactive.
Regarding `CC1OC(C)OC(C)O1` (stereo not given), the molecule was called inactive.
Take `C=CCO`: the molecule was classed as inactive.
On the same count and under the same terms, to `c1ccc(Nc2ccc3ccccc3c2)cc1` belongs “inactive”; to `N#CCNCC#N`, “inactive”; to `Cc1ccc(C)c2ccccc12`, “inactive”.
As to `O=S(=O)(O)OOS(=O)(=O)O`, the call was inactive.
Regarding `C#CC1(O)CCCCC1`, the molecule was classed as inactive.
Same read-out and setting: the value for `O=c1[nH]c(Cl)c(Cl)cc1Cl` was “inactive”.

Values taken from PubChem BioAssay (EPA / NIEHS).
